High-throughput results from PubChem BioAssay.
In the library only some 2.2% were active in any assay of this set; here they are far more common.
Abeta yeast res – restores growth of yeast expressing A-beta42 peptide; yeast expressing A-beta42, growth rescue, OD600, 48 h; response scale: 0% DMSO, 100% iron-clioquinol control; Potency, µM (series often up to 46.1 µM), most hits filed as activators; 0.063% of 410,000 active; AID 1347071; note: nearly all actives have a fitted effect of over 55% in size
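Growth rescue measured by 600 nm absorbance after 48 h yeast culture at 30 C with compound. Values normalized between DMSO and an equimolar ferric chloride plus clioquinol control.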
FUS suppressor – suppressors of FUS proteinopathy in yeast | S. cerevisiae FUS-expressing, growth rescue, OD600, 24 h | Potency, µM (titrated, usually from 76.6 µM), actives largely listed as activators | 0.24% of 390,000 active | AID 1347120;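 note: plate controls were DMSO vehicle for no effect and reference control for full effect; nearly all actives have a fitted effect of over 55% in size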
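Galactose (2%) drives FUS expression in yeast precultured in raffinose; seeding density OD 0.005. Test compounds incubated 24hr at 30C and 99% humidity before absorbance at 600 nm was measured.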
TDP-43 yeast inh – inhibitors of TDP-43 toxicity in yeast; Potency, µM (doses to about 46.1 µM), for the others: at the highest dose growth rescue (activation), most hits filed as activators; 1.8% of 410,000 active; TDP-43 expressing yeast growth rescue, BacTiter-Glo, 24 h; note: % of control where 0% means no effect; nearly all actives have a fitted effect of over 50% in size
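Cell-based yeast growth screen: TDP-43 expression induced in galactose, inoculum OD600=0.02 after raffinose pregrowth to mid-log. Read-out BacTiter-Glo luminescence at 24 hr, 30 deg C; inhibition of toxicity seen as signal increase.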
Mito fusion act – inhibitors of mitochondrial division or activators of mitochondrial fusion; S. cerevisiae fusion-defective mutant growth rescue, CellTiterGlo 48 h; Potency, µM (series often up to 46.1 µM), for the others: top-dose growth rescue (activation), usual class: activators; 0.23% of 320,000 active; AID 485298; note: % of control where 0% means no effect; nearly all actives have a fitted effect of over 45% in size
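Temperature-sensitive fusion-defective S. cerevisiae (e.g. fzo1-1, mgm1-5) were grown with compound in YPEG medium (3% ethanol, 3% glycerol) for 48 hours at 37C. Growth rescue was measured as viability by CellTiterGlo luminescence after 10 minutes at ambient.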
aSyn rescue – rescues yeast growth from alpha-synuclein toxicity; Potency, µM (highest dose often 46.1 µM), inactives show at the top dose growth rescue (activation), most hits filed as activators; Yeast expressing alpha-synuclein, growth rescue, BacTiter-Glo, 24 h; 0.14% of 370,000 active; note: % of control where 0% means no effect; nearly all actives have a fitted effect of over 65% in size
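Rescue of yeast growth: cells expressing toxic alpha-synuclein, induced in galactose at OD600 0.02, incubated with compound 24 h at 30 C. ATP luminescence quantified growth; inhibitors of toxicity appear as activators.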
An asterisk follows results filed as active; i = inactive; u = inconclusive; x = not tested or not shown; ! = a repeat was not active; [ ] = dose if it differs, or a comment. Calls come from the whole dose curve; as a rule, active = well fitted curve in the direction sought with a large enough effect; inconclusive = small, poorly fitted or top-dose-only effect, or another doubt; inactive = no such curve, though single readings can be large; an effect the other way counts as inactive or inconclusive. Potency is the fitted concentration of half-maximal effect.

SMILES	Abeta yeast res	FUS suppressor	TDP-43 yeast inh	Mito fusion act	aSyn rescue
S=C(NCCc1ccccc1)Nc1ccc(N2CCCCC2)cc1	8.9µM*	i	30%	-44%	-9%
OC(c1ccco1)c1nc(-c2ccc(F)c(Cl)c2)cs1 (configuration not stated)	i	i	13µM*	x	1%
O=C(Nc1cc(Br)ccc1O)C1CC(c2c(F)cccc2Cl)=NO1 (configuration not stated)	i	i	6%	-7%	-2%
O=C(COC(=O)c1ccccc1Br)Nc1ccc(F)cc1	i	i	u	-3%	0%
Cc1cccc(Cn2cc(C(=O)c3ccccc3)c(=O)c3cc4c(cc32)OCO4)c1	i	i	35µM*	x	x
CCC(C)Sc1ccc([C@@H]2[C@@H]3C(=O)N(CC)C(=O)[C@@H]3[C@]3(C(=O)OC)CCCCN23)cc1OC (some centres not stated)	i	u	35µM*	x	15%
O=C(COC(=O)CSc1ccc([N+](=O)[O-])cc1)NCC1CCCO1 (configuration not stated)	i	i	2%	4%	-6%
CC1CCN(C(=O)c2ccc(-c3ccccc3Cl)o2)CC1	i	i	-13%	16µM*	1%
O=C(NC1CCCCC1)c1nc(C2CCNCC2)oc1-c1ccccc1	i	i	24%	x	3%
O=c1c2c3c(sc2nc2n1CCCS2)CCCC3	i	i	18µM*	16%	0%
COc1cccc(Nc2nnc(-c3cc4ccc(O)cc4oc3=O)s2)c1	i	i	15%	x	x
N/C(Cc1cccc2ccccc12)=N\OC(=O)COc1ccccc1	i	x	22µM*	9%	-24%
Cc1cc(C)cc(NS(=O)(=O)c2ccc(-c3cnc(C4CC4)o3)cc2)c1	i	u	u	8%	u
Oc1ccc(Br)cc1-c1nc2cnccn2c1NC1CCCC1	i	i	22µM*	21%	11%
Cc1nc(NC(=O)c2ccco2)sc1-c1csc(Nc2ccc(Cl)cc2)n1	i	22µM*	u	7%	-6%
COc1ccc(S(=O)(=O)N2CCCCC2)cc1NC(=S)Nc1cccc(Cl)c1C	i	2.8µM*	-6%	4%	1%
Nc1nc2c(ncn2[C@@H]2O[C@H](CNCc3ccc(Oc4cc(-n5cccn5)ncn4)cc3)[C@@H](O)[C@H]2O)c(=O)[nH]1	i	i	19%	x	2%
O=C(NCc1cccc(Cl)c1)c1cnc(N2CCCCC2)c2ccccc12	i	u	14%	x	x
CC(C)(C)OC(=O)N1CCc2nc(N3CCN(c4ncccn4)CC3)ncc2C1	i	i	26%	x	x
O=C(/C(=N/O)c1ccccc1)c1ccccc1	i	i	22µM*	x	5%
CC(=O)N1CCc2c(sc3c2c(=O)n(Cc2ccccc2)c(=O)n3Cc2cccc(Cl)c2)C1	i	i	8%	x	x
CC(C(=O)NCCCc1ccccc1)n1cccc1C(=O)c1ccccc1 (configuration not stated)	i	i	u	22µM*	6%
O=C(Nc1cccs1)Nc1ccc(F)cc1F	i	i	14µM*!	10%	-15%
CCCS(=O)(=O)c1c(S(=O)(=O)CCC)c2cc(C(C)(C)C)ccn2c1C(=O)c1ccc(OC)c(OC)c1	i	i	-8%	x	x
COc1cccc(C(=O)NCCSc2c(C)[nH]c3ccccc23)c1OC	i	i	u	6%	u
SMILES	Abeta yeast res	FUS suppressor	TDP-43 yeast inh	Mito fusion act	aSyn rescue
Nc1ccccc1C(=O)/C=C/c1ccc2c(c1)OCO2	i	i	26%	-1%	-3%
O=S(=O)(Nc1ccc(F)cc1F)c1ccc(Br)s1	i	i	20µM*	x	x
Cc1nc(-c2ccc(F)cc2)sc1CCNC(=O)c1ccccc1C(F)(F)F	i	i	13µM*	x	x
CCSc1nc(CC)c2c(c1C#N)CCCC2	i	i	17%	8.9µM*	9%
CN=C1NN=C(c2cc(C)n(-c3c(C)n(C)n(-c4ccccc4)c3=O)c2C)CS1	i	u	-14%[0.397 µM]	32µM*	0%
CSc1nnc2c3cc(F)ccc3n(C)c2n1	i	i	6.3µM*	-3%	2.8µM*
CCOc1ccc2c3c(c(=O)oc2c1OCC)CCCC3	i	i	22µM*	0%	-2%
O=C(COC(=O)c1ccc2ncsc2c1)Nc1cccc(Cl)c1	i	x	u	19%	-9%
